ELG1 repair inh: blocks ELG1-dependent DNA repair in HEK293T cells. AID 504467. Potency, µM (doses to about 46.1 µM), without a hit: top-dose activity change, negative = inhibition, actives largely listed as inhibitors. HEK293T ELG1-luciferase reporter, luminescence, 16 h; DNA damage induced by 5-fluorouridine. actives 2.3% (n = 330,000); note: % is set by controls: 0 for no effect and ±100 for the full control effect; nearly all actives have a fitted effect of over 55% in size
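5-Fluorouridine DNA damage + compound/DMSO, 2,000 cells/well, 16 h, 37 °C/5% CO2. ONE-Glo, 30 min RT, luminescence. Readout = decrease in reporter signal.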
VP16 counter: counter-screen for ROR gamma inhibitors: Gal4-VP16 reporter | Potency, µM (top dose mostly 53.6 µM), for the others: at the highest dose activity, negative = inhibition, actives largely listed as inhibitors | actives 3.5% (n = 310,000) | Drosophila S2 Gal4-VP16 UAS-luciferase, luminescence, 20 h;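 note: Gal4-VP16 expression switched on by copper sulfate through the metallothionein promoter; % is set by controls: 0 for no effect and ±100 for the full control effect; nearly all actives have a fitted effect of over 50% in size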
MCF10A rerep: induces DNA re-replication in MCF 10a normal breast cells; MCF 10A DNA re-replication, Hoechst nuclear intensity, 48 h; Potency, µM (doses to about 46.1 µM), inactives show top-dose activity, positive = re-replication, hits mostly activators; actives 2.9% (n = 350,000); AID 624296; note: % of control where 0% means no effect; nearly all actives have a fitted effect of over 50% in size
RORg inh: inhibitors of mouse ROR gamma transcriptional activity. P51450. Drosophila S2 Gal4-RORgamma UAS-luciferase reporter, 20 h. Potency, µM (series often up to 53.6 µM), inactives show at the highest dose activity change, negative = inhibition, actives largely listed as inhibitors. actives 5.4% (n = 310,000); note: % is set by controls: 0 for no effect and ±100 for the full control effect; nearly all actives have a fitted effect of over 60% in size
Target sequence (P51450 whole entry, looked up, the tested form may be a part): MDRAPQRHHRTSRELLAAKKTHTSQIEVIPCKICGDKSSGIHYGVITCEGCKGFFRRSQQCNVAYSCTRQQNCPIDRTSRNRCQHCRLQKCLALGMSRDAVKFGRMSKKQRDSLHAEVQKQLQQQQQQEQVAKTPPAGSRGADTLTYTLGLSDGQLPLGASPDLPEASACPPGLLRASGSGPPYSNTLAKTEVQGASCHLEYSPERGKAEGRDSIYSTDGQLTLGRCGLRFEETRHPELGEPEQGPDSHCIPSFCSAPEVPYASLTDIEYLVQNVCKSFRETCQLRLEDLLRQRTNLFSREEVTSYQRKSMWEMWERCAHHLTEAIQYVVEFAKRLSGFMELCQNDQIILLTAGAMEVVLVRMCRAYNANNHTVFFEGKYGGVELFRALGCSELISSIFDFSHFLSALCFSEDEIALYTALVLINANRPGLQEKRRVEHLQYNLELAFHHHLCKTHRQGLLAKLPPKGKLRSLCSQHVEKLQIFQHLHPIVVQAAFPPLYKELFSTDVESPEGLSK
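Drosophila S2 cells stably expressing Gal4-DBD/mouse RORγ fusion under metallothionein promoter plus UAS-luciferase; compound 1 h, then 700 uM CuSO4 induction for 20 h at ambient temperature; inhibition read as reduced luminescence.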
SW480 rerep: inducers of DNA re-replication in SW480 colon cancer cells | AID 624297 | SW480 DNA re-replication, Hoechst DNA content imaging, 48 h | actives 1.8% (n = 340,000) | Potency, µM (top dose mostly 46.1 µM), inactives show top-dose re-replication activation, most hits filed as activators; note: % of control where 0% means no effect; nearly all actives have a fitted effect of over 55% in size
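Readout is total intensity of Hoechst-stained nuclei, excited at 405 nm and collected at 500-530 nm. Compound treatment lasted 48 hr at 37 C in 5% CO2 before staining.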
An asterisk follows results filed as active; ? = inconclusive; / = no result shown; [ ] = remark or other dose. Compounds with a hit are over-represented: about 10% of the library has one in this group of screens. Calls come from the whole dose curve; as a rule, active = well fitted curve in the direction sought with a large enough effect; inconclusive = small, poorly fitted or top-dose-only effect, or another doubt; inactive = no such curve, though single readings can be large; an effect the other way counts as inactive or inconclusive. Potency is the fitted concentration of half-maximal effect.

SMILES | ELG1 repair inh | VP16 counter | MCF10A rerep | RORg inh | SW480 rerep
COc1ccc(OC)c(NC(=S)NCc2ccco2)c1 | / | / | 3% | / | -7%[9.22 µM]
COC(=O)CN(C)C(=O)c1ccc(OC2CCN(S(=O)(=O)N(C)C)CC2)cc1 | ? | -11% | -1% | ? | -5%
O=C(CN1C2=NCCN2c2ccccc21)C12CC3CC(CC(C3)C1)C2 | -1% | -28% | 5% | 16µM* | ?
C=CCSc1nnc2c(n1)OC(C)=Nc1ccc(Br)cc1-2 | 6% | 3% | 1% | 3% | -4%
Cc1ccc(C(=O)Nc2ccc3c(c2)CCC3)o1 | ? | 13µM* | -4% | ? | 0%
COC(=O)NNC(=S)Nc1cc(OC)ccc1OC | -16% | 7% | -2% | ? | ?
CC12CCC(C(=O)N(NC(=O)c3ccccc3Cl)C1=O)C2(C)C (configuration not stated) | -5% | -1% | 1% | 10% | 0%
COc1ccc(NC(=S)N2CCN(S(=O)(=O)c3ccccc3)CC2)cc1 | -1% | -3% | 2% | -11% | -24%
Cn1c(CCNC(=O)c2ccco2)nc2cc(NC(=O)c3ccco3)ccc21 | ? | -7% | 7% | 1% | 1%
CN1C(=O)/C(=C\C(=O)c2cccs2)c2ccccc21 | ? | 13µM* | ? | 5.6µM* | -71%
COc1cccc(CC(=O)n2nc(N)c3cc4ccc(OC)cc4nc32)c1 | 9.2µM* | ? | ? | 28% | 5%
O=C(Nc1ccccc1Oc1ccccc1)C1CCCC1 | -4% | -5% | 23% | 13% | 3%
CC1(C)CC2(CC(c3ccccc3)Oc3cc(O)ccc32)NC(=S)N1 (configuration not stated) | ? | 8.9µM* | 7% | 8.9µM* | 5%
COCc1cc(C)nc(SCC(=O)Nc2ccccc2N2CCOCC2)c1C#N | -27% | -2% | 21µM* | -21% | ?
O=S(=O)(c1ccc(F)c(F)c1F)N1CCN(C(=S)Nc2ccccc2)CC1 | ? | -15% | -2% | -16% | -4%
CC(C)(C)c1ccc(OC(=O)Nc2ccc(O)c(C(=O)O)c2)cc1 | 28% | 1.3µM* | 0% | ? | 2%
O=C(Nc1cccc(F)c1)NC1(C(=O)NCC2CCCO2)CCCCC1 (configuration not stated) | 14% | -4% | -19% | 4% | -24%
Cc1c(Cl)cccc1NC(=S)N1CCCCCC1 | 14% | ? | 10% | 14µM* | -3%
O=C(NCc1ccco1)C1CCN(c2nc3ccccc3n2Cc2ccc(F)cc2)CC1 | 18µM* | 5% | 9% | 0% | 1%
Cc1ccccc1NC(=O)c1c(-c2ccccc2)noc1C | 1% | 6% | 11% | -26% | 0%
CNC(=O)C(=O)NCC1CCCN1S(=O)(=O)c1cccs1 (configuration not stated) | 10% | / | 7% | / | 23µM*
CC(=O)c1c(C)[nH]c(C(=O)OCc2cccc(C)c2)c1C | ? | -22% | 19% | ? | -10%
Cc1nc(N2CCC(C)CC2)c2c(C)c(C(=O)Nc3ccc(C(F)(F)F)cc3)sc2n1 | -10% | 10% | ? | -4% | 10%
COc1ccc(NC(=O)CSc2nnc(NC(C)=O)s2)c([N+](=O)[O-])c1 | -12% | -4% | -2% | -22% | 4%
COc1cc(NC(=O)c2cccs2)c(C(=O)OCC(=O)NC(=O)NC(C)(C)C)cc1OC | 6% | -2% | 1% | -17% | -8%
SMILES | ELG1 repair inh | VP16 counter | MCF10A rerep | RORg inh | SW480 rerep
O=C(N/N=C/C=C/c1ccc([N+](=O)[O-])cc1)C1COc2ccccc2O1 (configuration not stated) | ? | 11µM* | -2% | 10µM* | -4%
O=C(COc1ccc2ccccc2c1)Nc1ccncc1 | 7% | 13µM* | -1% | ? | -1%
O=C(O)c1cccc(NC(=S)N/N=C/c2ccccc2OCc2cccc(Br)c2)c1 | 4% | -8% | ? | 11µM* | 3%
CCN(CC(=O)Nc1ccc(NC(C)=O)cc1)C(=O)/C=C/c1cn(-c2ccccc2)nc1-c1ccc(C)cc1 | 8.2µM* | -7% | -4% | -17% | -2%
COC(=O)c1ccc(Oc2nc(C(N)=O)cc(-c3ccccc3)n2)cc1 | -14% | -4% | 17% | 0% | 20%
CN(CC1COc2ccccc2O1)C(=S)NC1CCCCC1 (configuration not stated) | ? | ? | 19% | 13µM* | 20%
O=C(/C=C/c1ccco1)Oc1cc(Br)cc(/C=N/NC(=O)c2ccccc2O)c1 | ? | 2.8µM* | ? | 3.2µM* | 0.73µM*
CCOc1ccc(NC(=O)c2cc(OC)nc3ccccc23)cc1 | ? | -5% | 23µM* | 4% | ?
CCC(CC)C(=O)Nc1nnc(S(=O)(=O)Nc2ccccc2C)s1 | ? | 5% | -10% | -1% | 9%
O=c1[nH]c2cc3c(cc2cc1CN(Cc1ccccc1)Cc1nnnn1Cc1ccco1)OCCO3 | ? | 28% | -7% | ? | ?
CCC(=O)N1CCN(c2ccccc2NC(=O)c2ccc([N+](=O)[O-])o2)CC1 | ? | ? | -2% | ? | ?
COc1ccccc1OCc1cc(C(=O)N2CCN(C)C(c3ccccc3)C2)no1 (configuration not stated) | ? | 3% | 16% | 6% | 0%
Oc1ccc(Cl)cc1-c1cc(-c2cccc(Br)c2)n[nH]1 | ? | 0.89µM* | ? | ? | 17%
CS(=O)(=O)c1ccc(-c2cn3cc(C(=O)O)ccc3n2)cc1 | -1% | 10µM* | 4% | 7.9µM* | 30%
CCn1c(N)[n+](CC(=O)Nc2ccc(SC(F)F)cc2)c2ccccc21 | -15% | -4% | ? | 16% | ?
Cc1ccccc1CN(C)C(=O)c1ccc2ccccc2n1 | -2% | -1% | -2% | 4% | 2%
CCOC(=O)N/N=C\c1ccc([N+](=O)[O-])o1 | -26% | -7% | -5% | -19% | -1%
Cc1ccccc1NC(=O)c1sc2nc3c(c(-c4ccco4)c2c1N)CCC3 | 23µM* | 0% | ? | ? | 9.2µM*
Cn1ncc2c(Nc3ccc(Br)cc3)nc(Nc3ccc(Br)cc3)nc21 | 23µM* | ? | ? | -27% | 8%
O=C(CCCCn1c(=O)c2ccccc2n(Cc2ccc(F)cc2)c1=O)NCc1ccco1 | ? | 5% | 18µM* | 27% | ?
O=C(NC(=S)Nc1ccccc1Br)c1ccco1 | ? | ? | -19% | ? | -5%
O=S(=O)(NCC(c1ccco1)N1CCN(c2ccccc2F)CC1)c1ccc2c(c1)OCCO2 (configuration not stated) | 16µM* | -16% | ? | 16% | 4%

High-throughput results (PubChem)
